Measurements from ChEMBL document CHEMBL1961873, “Compounds: GSK PKIS; Assays: Nanosyn kinase panel” (2012).

Experiments:
[1] = molecular target: High affinity nerve growth factor receptor (Homo sapiens) (UniProt P04629); conditions: at 1 µM;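 note: each value is the mean percent inhibition of TRKA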
[2] = molecular target: BDNF/NT-3 growth factors receptor (Homo sapiens) (UniProt Q16620); conditions: at 0.1 µM
[3] = molecular target: BDNF/NT-3 growth factors receptor (Homo sapiens) (UniProt Q16620); conditions: at 1 µM
[4] = molecular target: NT-3 growth factor receptor (Homo sapiens) (UniProt Q16288); conditions: at 0.1 µM
[5] = molecular target: NT-3 growth factor receptor (Homo sapiens) (UniProt Q16288); conditions: at 1 µM
[6] = molecular target: T1, Tyrosine-protein kinase TXK (Homo sapiens) (UniProt P42681); conditions: at 0.1 µM
T1 sequence (whole entry): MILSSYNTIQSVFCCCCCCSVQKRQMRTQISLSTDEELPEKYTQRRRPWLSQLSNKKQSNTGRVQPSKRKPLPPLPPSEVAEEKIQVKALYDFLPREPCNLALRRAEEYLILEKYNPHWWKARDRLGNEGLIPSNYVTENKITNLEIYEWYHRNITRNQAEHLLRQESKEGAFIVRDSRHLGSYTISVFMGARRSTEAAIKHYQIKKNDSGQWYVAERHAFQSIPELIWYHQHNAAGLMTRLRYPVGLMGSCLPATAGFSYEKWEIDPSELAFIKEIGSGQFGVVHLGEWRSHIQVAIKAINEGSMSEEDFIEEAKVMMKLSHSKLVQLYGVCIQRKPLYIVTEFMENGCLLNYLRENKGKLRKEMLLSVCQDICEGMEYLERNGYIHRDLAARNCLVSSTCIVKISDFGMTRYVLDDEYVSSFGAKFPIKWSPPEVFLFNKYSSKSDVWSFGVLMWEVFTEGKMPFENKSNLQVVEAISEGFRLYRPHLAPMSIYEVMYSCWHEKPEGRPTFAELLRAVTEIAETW

[7] = molecular target: T1, Tyrosine-protein kinase TXK (Homo sapiens); conditions: at 1 µM
[8] = molecular target: Non-receptor tyrosine-protein kinase TYK2 (Homo sapiens) (UniProt P29597); conditions: at 0.1 µM;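 note: each value is a mean of the inhibition readings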
Chain of Non-receptor tyrosine-protein kinase TYK2 (Homo sapiens) (P29597 whole entry): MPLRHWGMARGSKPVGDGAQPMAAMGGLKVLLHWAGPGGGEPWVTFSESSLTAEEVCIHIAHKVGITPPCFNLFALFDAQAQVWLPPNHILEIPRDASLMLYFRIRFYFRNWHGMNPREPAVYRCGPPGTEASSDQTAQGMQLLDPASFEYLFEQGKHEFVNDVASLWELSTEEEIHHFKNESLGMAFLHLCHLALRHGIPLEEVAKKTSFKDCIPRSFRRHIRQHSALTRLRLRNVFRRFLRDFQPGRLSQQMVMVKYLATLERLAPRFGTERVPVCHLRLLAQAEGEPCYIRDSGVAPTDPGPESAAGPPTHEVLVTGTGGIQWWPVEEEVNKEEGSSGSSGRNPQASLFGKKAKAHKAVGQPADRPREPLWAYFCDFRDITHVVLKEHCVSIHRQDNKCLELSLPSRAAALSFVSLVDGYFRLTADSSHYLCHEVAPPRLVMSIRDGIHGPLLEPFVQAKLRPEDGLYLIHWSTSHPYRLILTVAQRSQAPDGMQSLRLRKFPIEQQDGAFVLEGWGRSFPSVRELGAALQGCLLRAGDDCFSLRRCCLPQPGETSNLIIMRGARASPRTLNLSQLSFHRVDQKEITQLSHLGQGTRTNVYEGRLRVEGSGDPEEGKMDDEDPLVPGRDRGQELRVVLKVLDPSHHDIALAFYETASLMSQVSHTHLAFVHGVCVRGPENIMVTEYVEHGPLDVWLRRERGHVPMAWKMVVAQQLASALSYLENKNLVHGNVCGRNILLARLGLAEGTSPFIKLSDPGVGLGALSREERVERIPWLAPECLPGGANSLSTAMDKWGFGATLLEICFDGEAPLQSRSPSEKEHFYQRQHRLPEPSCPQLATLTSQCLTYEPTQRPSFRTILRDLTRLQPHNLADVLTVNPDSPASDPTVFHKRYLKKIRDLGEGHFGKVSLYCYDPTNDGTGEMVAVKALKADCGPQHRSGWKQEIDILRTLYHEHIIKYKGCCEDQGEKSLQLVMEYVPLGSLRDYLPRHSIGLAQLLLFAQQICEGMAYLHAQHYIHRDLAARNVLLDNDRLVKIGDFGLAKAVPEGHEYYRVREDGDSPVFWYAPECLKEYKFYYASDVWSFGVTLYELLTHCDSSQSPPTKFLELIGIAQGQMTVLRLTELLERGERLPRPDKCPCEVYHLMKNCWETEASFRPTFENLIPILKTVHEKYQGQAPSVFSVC

[9] = molecular target: T2, Dual specificity protein kinase TTK (Homo sapiens) (UniProt P33981); conditions: at 1 µM;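 note: reported figures are mean TTK inhibition at 1 µM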
T2 sequence (whole entry): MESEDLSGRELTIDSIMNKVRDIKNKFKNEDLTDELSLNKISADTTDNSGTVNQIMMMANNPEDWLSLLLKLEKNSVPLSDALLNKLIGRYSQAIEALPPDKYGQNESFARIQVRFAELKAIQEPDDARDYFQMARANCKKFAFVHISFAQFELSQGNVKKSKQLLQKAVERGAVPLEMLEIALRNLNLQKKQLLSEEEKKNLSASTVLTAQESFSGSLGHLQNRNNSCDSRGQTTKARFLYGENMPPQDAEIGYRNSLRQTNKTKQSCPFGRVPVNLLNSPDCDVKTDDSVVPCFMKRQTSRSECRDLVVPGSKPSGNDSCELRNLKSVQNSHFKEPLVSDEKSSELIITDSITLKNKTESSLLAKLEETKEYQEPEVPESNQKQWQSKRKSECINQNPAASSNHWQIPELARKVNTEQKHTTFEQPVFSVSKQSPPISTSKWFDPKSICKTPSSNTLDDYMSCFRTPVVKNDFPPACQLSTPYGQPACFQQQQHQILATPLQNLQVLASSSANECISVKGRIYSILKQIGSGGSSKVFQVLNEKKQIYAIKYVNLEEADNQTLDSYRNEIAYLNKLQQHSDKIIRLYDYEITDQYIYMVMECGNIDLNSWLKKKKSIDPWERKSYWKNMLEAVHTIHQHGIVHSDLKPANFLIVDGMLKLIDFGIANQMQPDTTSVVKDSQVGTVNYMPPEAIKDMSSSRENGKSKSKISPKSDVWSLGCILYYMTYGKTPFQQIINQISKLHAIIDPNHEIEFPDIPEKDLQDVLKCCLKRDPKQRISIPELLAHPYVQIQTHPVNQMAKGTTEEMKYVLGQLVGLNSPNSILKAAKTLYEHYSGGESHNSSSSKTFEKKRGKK

[10] = molecular target: T3, Aurora kinase A (Homo sapiens) (UniProt O14965); conditions: at 0.1 µM
T3 sequence (whole entry): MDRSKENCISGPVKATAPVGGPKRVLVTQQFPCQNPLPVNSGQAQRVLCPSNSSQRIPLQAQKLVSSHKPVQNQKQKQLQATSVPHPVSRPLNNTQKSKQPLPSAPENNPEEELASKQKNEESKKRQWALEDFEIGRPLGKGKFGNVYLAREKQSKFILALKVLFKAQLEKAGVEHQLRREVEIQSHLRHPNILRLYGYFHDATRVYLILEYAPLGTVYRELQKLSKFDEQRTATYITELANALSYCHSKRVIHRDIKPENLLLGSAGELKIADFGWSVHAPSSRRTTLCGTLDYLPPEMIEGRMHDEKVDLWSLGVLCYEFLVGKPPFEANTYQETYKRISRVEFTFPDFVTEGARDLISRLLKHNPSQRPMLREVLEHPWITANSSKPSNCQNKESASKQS

[11] = molecular target: T3, Aurora kinase A (Homo sapiens); conditions: at 1 µM
[12] = molecular target: Aurora kinase B (Homo sapiens) (UniProt Q96GD4); conditions: at 0.1 µM
Chain of Aurora kinase B (Homo sapiens) (Q96GD4 whole entry): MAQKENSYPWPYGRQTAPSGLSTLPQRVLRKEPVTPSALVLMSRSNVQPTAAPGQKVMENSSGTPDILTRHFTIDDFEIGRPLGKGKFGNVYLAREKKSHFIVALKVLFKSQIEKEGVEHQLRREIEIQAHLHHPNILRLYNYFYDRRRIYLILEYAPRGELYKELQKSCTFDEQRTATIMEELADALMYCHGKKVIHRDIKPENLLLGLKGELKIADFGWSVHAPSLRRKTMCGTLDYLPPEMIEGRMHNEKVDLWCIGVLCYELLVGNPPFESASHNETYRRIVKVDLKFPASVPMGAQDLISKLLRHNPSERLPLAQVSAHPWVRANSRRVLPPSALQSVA

[13] = molecular target: Aurora kinase B (Homo sapiens) (UniProt Q96GD4); conditions: at 1 µM
[14] = molecular target: T4, Aurora kinase C (Homo sapiens) (UniProt Q9UQB9); conditions: at 0.1 µM
T4 sequence (whole entry): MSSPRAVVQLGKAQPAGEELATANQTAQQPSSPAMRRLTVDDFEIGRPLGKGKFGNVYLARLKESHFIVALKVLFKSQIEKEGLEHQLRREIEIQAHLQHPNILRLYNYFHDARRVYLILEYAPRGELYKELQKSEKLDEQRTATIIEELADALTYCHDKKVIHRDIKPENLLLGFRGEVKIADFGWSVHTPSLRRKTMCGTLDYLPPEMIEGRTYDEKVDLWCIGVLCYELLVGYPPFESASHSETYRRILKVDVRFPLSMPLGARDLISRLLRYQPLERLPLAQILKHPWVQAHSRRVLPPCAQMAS

[15] = molecular target: T4, Aurora kinase C (Homo sapiens); conditions: at 1 µM
[16] = molecular target: Serine/threonine-protein kinase 10 (Homo sapiens) (UniProt O94804); conditions: at 0.1 µM
Chain of Serine/threonine-protein kinase 10 (Homo sapiens) (O94804 whole entry, looked up): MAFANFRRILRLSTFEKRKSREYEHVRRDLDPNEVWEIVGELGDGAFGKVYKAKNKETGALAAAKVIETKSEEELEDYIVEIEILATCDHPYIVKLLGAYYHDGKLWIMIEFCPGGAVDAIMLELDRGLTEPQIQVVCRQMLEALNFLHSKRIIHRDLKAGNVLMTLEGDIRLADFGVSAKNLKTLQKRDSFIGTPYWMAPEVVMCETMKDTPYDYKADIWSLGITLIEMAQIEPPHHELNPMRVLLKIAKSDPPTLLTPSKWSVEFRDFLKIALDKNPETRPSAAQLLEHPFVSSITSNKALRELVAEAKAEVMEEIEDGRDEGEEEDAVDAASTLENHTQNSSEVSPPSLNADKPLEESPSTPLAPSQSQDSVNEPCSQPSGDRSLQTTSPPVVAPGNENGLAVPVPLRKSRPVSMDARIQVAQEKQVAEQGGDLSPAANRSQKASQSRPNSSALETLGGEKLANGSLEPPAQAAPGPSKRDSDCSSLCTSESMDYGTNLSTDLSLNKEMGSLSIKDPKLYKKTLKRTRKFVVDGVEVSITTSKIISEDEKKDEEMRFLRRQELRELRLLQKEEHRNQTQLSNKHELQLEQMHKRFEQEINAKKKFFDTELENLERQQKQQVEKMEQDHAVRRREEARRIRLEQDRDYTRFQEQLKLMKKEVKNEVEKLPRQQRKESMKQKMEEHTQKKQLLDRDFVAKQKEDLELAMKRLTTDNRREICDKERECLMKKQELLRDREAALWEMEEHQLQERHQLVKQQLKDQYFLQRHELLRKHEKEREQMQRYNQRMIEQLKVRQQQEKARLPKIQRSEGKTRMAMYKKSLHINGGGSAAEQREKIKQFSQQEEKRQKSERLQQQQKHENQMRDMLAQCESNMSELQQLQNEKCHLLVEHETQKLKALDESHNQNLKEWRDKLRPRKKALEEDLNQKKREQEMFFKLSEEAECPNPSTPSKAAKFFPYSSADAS

[17] = molecular target: Serine/threonine-protein kinase 10 (Homo sapiens) (UniProt O94804); conditions: at 1 µM
[18] = molecular target: T5, Mitogen-activated protein kinase kinase kinase kinase 2 (Homo sapiens) (UniProt Q12851); conditions: at 0.1 µM
T5 sequence (whole entry): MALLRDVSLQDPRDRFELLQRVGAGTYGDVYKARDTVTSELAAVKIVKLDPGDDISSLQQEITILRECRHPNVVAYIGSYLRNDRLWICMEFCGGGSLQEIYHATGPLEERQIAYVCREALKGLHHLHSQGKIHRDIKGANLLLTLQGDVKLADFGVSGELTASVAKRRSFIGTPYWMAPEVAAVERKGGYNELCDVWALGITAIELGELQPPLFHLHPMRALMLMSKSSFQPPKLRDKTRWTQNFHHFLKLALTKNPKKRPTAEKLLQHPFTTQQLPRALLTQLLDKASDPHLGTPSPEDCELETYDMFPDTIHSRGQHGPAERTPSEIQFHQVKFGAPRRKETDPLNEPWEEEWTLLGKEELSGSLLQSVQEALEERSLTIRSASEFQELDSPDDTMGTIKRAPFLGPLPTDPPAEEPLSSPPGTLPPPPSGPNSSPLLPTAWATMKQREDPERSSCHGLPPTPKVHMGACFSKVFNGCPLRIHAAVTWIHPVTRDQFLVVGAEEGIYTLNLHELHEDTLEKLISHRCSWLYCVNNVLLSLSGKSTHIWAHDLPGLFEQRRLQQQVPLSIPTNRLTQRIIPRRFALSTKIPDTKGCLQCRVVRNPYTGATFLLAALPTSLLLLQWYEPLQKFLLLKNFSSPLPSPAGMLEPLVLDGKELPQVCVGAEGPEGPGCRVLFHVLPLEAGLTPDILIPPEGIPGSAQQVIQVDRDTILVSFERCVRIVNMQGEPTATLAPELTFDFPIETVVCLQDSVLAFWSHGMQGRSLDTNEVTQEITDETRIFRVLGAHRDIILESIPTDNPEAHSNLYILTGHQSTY

[19] = molecular target: T5, Mitogen-activated protein kinase kinase kinase kinase 2 (Homo sapiens); conditions: at 1 µM
[20] = molecular target: Mitogen-activated protein kinase kinase kinase kinase 4 (Homo sapiens) (UniProt O95819); conditions: at 0.1 µM
Chain of Mitogen-activated protein kinase kinase kinase kinase 4 (Homo sapiens) (O95819 2-1239 limits assumed): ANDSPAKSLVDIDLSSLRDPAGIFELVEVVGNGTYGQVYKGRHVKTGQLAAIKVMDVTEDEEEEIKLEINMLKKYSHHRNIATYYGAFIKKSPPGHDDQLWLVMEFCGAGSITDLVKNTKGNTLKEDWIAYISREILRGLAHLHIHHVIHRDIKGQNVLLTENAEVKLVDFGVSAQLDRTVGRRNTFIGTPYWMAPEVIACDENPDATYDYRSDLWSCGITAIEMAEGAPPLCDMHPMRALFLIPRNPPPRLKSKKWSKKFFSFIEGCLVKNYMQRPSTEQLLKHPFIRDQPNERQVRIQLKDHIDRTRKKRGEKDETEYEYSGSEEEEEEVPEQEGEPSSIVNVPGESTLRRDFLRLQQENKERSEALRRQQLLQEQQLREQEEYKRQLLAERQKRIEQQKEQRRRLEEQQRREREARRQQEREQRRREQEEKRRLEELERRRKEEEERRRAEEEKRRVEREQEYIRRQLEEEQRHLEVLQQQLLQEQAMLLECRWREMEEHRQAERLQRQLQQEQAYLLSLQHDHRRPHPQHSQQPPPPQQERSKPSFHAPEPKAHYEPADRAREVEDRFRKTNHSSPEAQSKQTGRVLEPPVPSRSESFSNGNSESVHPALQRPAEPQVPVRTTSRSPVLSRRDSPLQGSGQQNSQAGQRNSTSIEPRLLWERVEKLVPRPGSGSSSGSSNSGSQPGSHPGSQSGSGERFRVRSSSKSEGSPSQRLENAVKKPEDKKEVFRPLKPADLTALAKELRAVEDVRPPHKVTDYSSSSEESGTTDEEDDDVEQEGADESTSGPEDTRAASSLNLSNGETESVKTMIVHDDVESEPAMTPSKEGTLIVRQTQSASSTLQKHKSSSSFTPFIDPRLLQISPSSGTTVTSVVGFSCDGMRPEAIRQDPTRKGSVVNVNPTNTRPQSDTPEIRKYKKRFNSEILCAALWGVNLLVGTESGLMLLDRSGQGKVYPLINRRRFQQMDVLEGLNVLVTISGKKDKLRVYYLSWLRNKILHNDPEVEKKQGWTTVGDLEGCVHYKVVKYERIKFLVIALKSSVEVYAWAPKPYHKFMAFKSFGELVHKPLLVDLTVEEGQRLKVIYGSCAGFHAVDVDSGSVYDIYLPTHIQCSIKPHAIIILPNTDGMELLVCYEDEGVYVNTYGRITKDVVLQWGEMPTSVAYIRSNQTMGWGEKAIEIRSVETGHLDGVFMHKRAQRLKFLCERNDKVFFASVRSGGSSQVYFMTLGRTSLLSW

Chain of High affinity nerve growth factor receptor (Homo sapiens) (P04629 33-796 limits assumed): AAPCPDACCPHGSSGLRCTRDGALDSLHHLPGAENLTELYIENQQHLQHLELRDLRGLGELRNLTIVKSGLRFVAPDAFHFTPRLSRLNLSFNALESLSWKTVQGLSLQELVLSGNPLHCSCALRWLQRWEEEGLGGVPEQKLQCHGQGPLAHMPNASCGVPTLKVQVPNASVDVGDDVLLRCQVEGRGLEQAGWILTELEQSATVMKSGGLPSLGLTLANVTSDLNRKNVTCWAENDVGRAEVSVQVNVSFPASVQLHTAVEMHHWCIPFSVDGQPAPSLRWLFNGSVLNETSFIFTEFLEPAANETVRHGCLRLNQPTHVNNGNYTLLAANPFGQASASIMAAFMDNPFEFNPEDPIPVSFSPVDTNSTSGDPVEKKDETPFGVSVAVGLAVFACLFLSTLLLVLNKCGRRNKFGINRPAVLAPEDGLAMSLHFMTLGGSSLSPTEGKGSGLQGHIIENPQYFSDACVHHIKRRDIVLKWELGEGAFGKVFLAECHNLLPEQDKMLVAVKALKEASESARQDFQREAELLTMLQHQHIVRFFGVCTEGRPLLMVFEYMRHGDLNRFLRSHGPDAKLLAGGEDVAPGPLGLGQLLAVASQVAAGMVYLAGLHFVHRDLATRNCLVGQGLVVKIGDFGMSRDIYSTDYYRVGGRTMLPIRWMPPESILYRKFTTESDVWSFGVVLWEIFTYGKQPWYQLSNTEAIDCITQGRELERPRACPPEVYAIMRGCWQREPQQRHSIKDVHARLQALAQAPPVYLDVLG

SMILES	inhibition [1] [%]	inhibition [2] [%]	inhibition [3] [%]	inhibition [4] [%]	inhibition [5] [%]	inhibition [6] [%]	inhibition [7] [%]	inhibition [8] [%]	inhibition [9] [%]	inhibition [10] [%]	inhibition [11] [%]	inhibition [12] [%]	inhibition [13] [%]	inhibition [14] [%]	inhibition [15] [%]	inhibition [16] [%]	inhibition [17] [%]	inhibition [18] [%]	inhibition [19] [%]	inhibition [20] [%]
c1ccc(Oc2ccc(Nc3ncc(-c4ccccc4)o3)cc2)cc1	3.28	0.87	2.96	0.46	1.12	1.51	3.57	-0.13	5.67	1.36	10.2	2.17	7.16	0.67	-1.26	0.49	2.71	1.08	1.62	3.28
C/C(Nc1ccc(S(N)(=O)=O)cc1)=C1/C(=O)Nc2ccccc21	38.3	14.1	61.8	17.4	87.1	-0.52	-0.74	1.41	35.7	2.21	37.8	8.07	48	7.34	85.7	0.97	9.28	1.58	17.7	44.9
COc1ccc2ncn(-c3cc(O[C@H](C)c4ccccc4Cl)c(C(N)=O)s3)c2c1	4.03	3.84	9.91	4.36	11	-5.63	-1.33	-5.25	9.02	-1.27	0.29	-0.75	1.24	-3.77	1.77	20.3	59.1	1.91	11	4.38
C[C@@H](Oc1cc(-n2cnc3ccc(OC4CCN(C)CC4)cc32)sc1C(N)=O)c1ccccc1Cl	8.12	3.68	7.84	2.56	9.09	3.26	19	-3.41	8.91	-0.97	-0.02	-0.58	1.75	-3.34	-1.29	50.1	81.4	2.18	18.4	3.22
COc1cc(N2CCN(C(C)C)CC2)ccc1Nc1nc(Nc2ccc(F)cc2C(=O)NC[C@@H](O)CO)c2cc[nH]c2n1	1.99	3.32	5.92	3.35	4.57	-1.48	-0.56	-4.74	82	-1.18	-2.23	-2.39	3.15	-2.54	-7.09	6.3	9.7	1.34	1.33	4.24
O=C1Nc2ccc(I)cc2C1=Cc1cc(Br)c(O)c(Br)c1	7.89	2.53	5.74	1.67	6.01	7.46	6.98	-1.21	13.3	3.6	9.69	1.83	3.08	0.09	4.11	4.81	7.92	0.93	3.6	31.7
NS(=O)(=O)c1ccc(N/N=C2\C(=O)Nc3ccc(C(=O)NCCCn4ccnc4)cc32)cc1	12	9.05	43.2	9.74	44.2	3.46	4.42	-2.26	71.3	5.44	49.9	1.38	17.8	3.31	23.2	6.25	12.2	3.32	8.35	10.8
NS(=O)(=O)c1ccc(Nc2cc(-c3ccc(O)c(F)c3)n[nH]2)cc1	36.2	6.06	36.7	10.5	47.7	-1.15	-0.33	0.21	10	-2.14	37.3	0.09	19.4	-0.76	22.4	-0.42	16.4	0.41	6.09	18.7
CN(c1ccc(NC(=O)Nc2c(Cl)cccc2Cl)cc1)c1ccnc(Nc2cccc(CS(C)(=O)=O)c2)n1	68.7	30.1	55.4	31.7	88.6	9.28	21.1	-2.98	19.4	73.9	97.6	76.4	84.2		104	90.8	86.5	11.5	32.9	34.3
O=C1NC(=O)C(c2cccc(Cl)c2)=C1Nc1ccc(Cl)c(C(=O)O)c1	-0.54	0.88	1.89	1.02	2.72	2.81	2.53	-0.74	9.31	2.92	8.62	0.94	8.32	5.84	-0.75	4.75	6.92	0.39	2.05	2.67
Clc1ccc(CNc2nccc(-c3cnn4ncccc34)n2)cc1	1.03	0.46	1.45	0.37	2.98	2.07	6.82	-1.15	10.5	0.34	10.8	-0.06	8.64	2.6	4.42	2.66	6.27	2.75	9.93	3.91
CCc1nccc2c1nc(-c1nonc1N)n2CC		3.6	-1.57	0.15	-0.85	3.63	7.06	1.46	2.94	2.35	11.2	1.28	5.03	0.67	5.21	-0.01	3.09	2.12	2.26	2.56
CCc1cccc(CC)c1/C=C/c1cncc(C(=O)NC)c1	1.65	1.04	3.79	1.36	3.49	3.65	8.4	-7.46	-0.69	2.26	6.42	-0.55	6.73	0.82	11.7	1.38	5.08	0.77	0.32	1.73
COc1ccc(-c2ccc3c(NC(=O)C4CC4)n[nH]c3n2)cc1	2.48	1.11	5.12	-0.49	5.04	2.08	2.53	0.27	8.48	1.67	9.18	3.59	5.77	-5.01	8.55	4.51	8.53	1.22	0.37	5.28
COc1ccc2cc(-c3c(-c4ccncc4)nc(-c4ccc(S(C)(=O)=O)cc4C)n3C)ccc2c1	0.55	2.95	3.12	2.38	4.11	3.55	5.35	-5.17	8.65	2.7	17.6	4.05	16.2	1.31	12.7	43.9	95.3	0.86	0.3	4.65
